Screening data deposited in PubChem by Sanford-Burnham Center for Chemical Genomics.
A selection follows.
TNAP pNPP inh: inhibitors of human tissue-nonspecific alkaline phosphatase. P05186. purified TNAP, pNPP hydrolysis, absorbance 405 nm. inhibition, % at 20 µM. 21,000 tested, under 10 active;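 note: 0% = DMSO only wells and 100% = 1 mM levamisole wells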
Target sequence (P05186 whole entry, looked up): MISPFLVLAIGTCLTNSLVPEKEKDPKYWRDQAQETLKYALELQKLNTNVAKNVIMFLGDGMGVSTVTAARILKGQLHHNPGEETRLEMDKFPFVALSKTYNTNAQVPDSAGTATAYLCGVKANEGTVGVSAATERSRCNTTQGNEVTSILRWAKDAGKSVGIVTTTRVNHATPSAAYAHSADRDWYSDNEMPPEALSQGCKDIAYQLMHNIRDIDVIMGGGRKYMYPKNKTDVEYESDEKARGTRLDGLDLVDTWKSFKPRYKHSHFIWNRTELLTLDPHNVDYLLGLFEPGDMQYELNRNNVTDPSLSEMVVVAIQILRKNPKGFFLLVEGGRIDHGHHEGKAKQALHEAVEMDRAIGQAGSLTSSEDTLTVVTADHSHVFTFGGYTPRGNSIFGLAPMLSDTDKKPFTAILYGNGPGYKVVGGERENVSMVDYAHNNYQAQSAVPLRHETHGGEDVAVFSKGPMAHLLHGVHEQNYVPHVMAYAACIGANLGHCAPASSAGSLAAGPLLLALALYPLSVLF
TNAP Pi inh: human TNAP inhibition, phosphate detection; inhibition, % at 20 µM; purified TNAP, pNPP, malachite green phosphate absorbance; 21,000 tested, under 10 active
Numbers without * were called inactive.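 Rule for the calls: active = inhibition above 50% at the 20 µM single-dose screen; inactive = the rest.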

SMILES | TNAP pNPP inh | TNAP Pi inh
COc1ccc(-c2cc3nc4n(c(=O)c3s2)CCOC4)cc1 | 4.2 | 5.4
O=C(CN1CCC(n2nnc3cc(F)ccc32)CC1)Nc1ccccc1N1CCOCC1 | -9.2 | -2.8
Cc1cc(C)c(N2C(=NC(=O)CCCC(=O)O)SC3CS(=O)(=O)CC32)c(C)c1 (centres undefined) | 1.5 | 8.4
O=C(Nc1ccn(-c2ccccc2)n1)c1ccc(S(=O)(=O)N2CCCCCC2)cc1 | 1.1 | 11.5
Cc1ccc(OCCOCCn2ccnc2)c(Br)c1 | 7.6 | 9.7
Cc1ccc(C)c(N(CC(=O)NC2CCCCC2)C(=O)CCC(=O)Nc2ccccn2)c1 | 5.8 | 10.6
CC1Cc2ccccc2N1C(=O)CSc1nnnn1Cc1ccccc1 (centres undefined) | 0.8 | 0.3
CCc1nc2c(sc3nc(N4CCOCC4)c4c(c32)CC(C)(C)OC4)c(=O)o1 | 5.1 | 8.0
Cc1ccc2[nH]c3c(c2c1)CN(C(=O)CN1CCN(c2ccccc2F)CC1)CC3 | -0.5 | 6.3
O=C(CSc1ncc(-c2ccc(F)cc2)[nH]1)Nc1cccc(O)c1 | 5.2 | 13.2
CCOCCCn1c(=N)c(C(=O)Nc2cc(C)on2)cc2c(=O)n3ccccc3nc21 | 0.5 | -14.1
O=c1oc2cc(O)ccc2c2c1CCCC2 | 4.4 | 9.4
Cc1cc2c3nonc3ccc2n1-c1ccccc1 | -3.8 | 2.6
CCn1cc(C(=O)Nc2ccc(-n3cnnn3)c(OC)c2)c(=O)c2ccc(C)nc21 | 2.5 | -1.5
Cc1cc2oc(=O)cc(CN3CCCCC3C)c2c(C)c1Cl (centres undefined) | 6.6 | -2.9
c1ccc(CCc2nn3c(Cc4ccccc4)nnc3s2)cc1 | 6.2 | 17.0
Cc1cccc2nc(C(F)(F)F)nc(=O)n12 | 5.4 | -2.9
COc1ccc(Cl)cc1C(=O)CSc1nc(N)cc(N)n1 | -0.5 | 14.2
C=CCOc1c(Br)cc(CNn2nnnc2N)cc1OC | 3.5 | 7.3
CC(C)C(=O)Nc1cccc(C(=O)Nc2nccs2)c1 | 2.9 | 10.8
CCN(C(=O)c1cc2cccc(OC)c2oc1=O)c1ccccc1 | -0.5 | 6.8
COC(=O)C1=C(N)Oc2cc(C)n(CC3CCCO3)c(=O)c2C1c1ccc(Cl)cc1 (centres undefined) | 4.0 | 1.6
CCN(CC)CCCN(Cc1cc2cc3c(cc2[nH]c1=O)OCCO3)C(=O)Nc1ccc(F)cc1 | 4.5 | 12.8
Cc1c(=O)n(OCc2c(F)cccc2F)c2ccccc2[n+]1[O-] | 4.2 | 8.4
O=C(CSc1nnc(C23CC4CC(CC(C4)C2)C3)o1)Nc1ccc(N2CCOCC2)c(Cl)c1 | 2.1 | 9.7
SMILES | TNAP pNPP inh | TNAP Pi inh
Cc1cc(Nc2nc3c(c(=O)n(C)c(=O)n3C)n2C)n(-c2ccccc2)n1 | 4.9 | 5.7
COc1ccc(-c2nnnn2CCc2ccccc2)cc1 | -1.3 | -4.3
CCOC(=O)CCSc1nnc(-c2cccnc2)n1-c1ccccc1OC | 4.4 | 11.8
CCCOc1cc(C)c(S(=O)(=O)n2ccc(C)n2)cc1C | 0.0 | 0.0
CCOC(=O)c1cc2c(ccn2C)n1CC(=O)N1CCN(c2ccccc2OC)CC1 | 4.1 | 6.7
Cc1cccc(-c2c3c(=O)n(C)c(=O)n(C)c3c3cccnn23)c1 | 1.1 | 5.4
Cn1nnnc1SCc1c(F)cccc1F | 0.4 | 5.9
CCCn1nnc(NC(=O)COc2ccc(C3CCCCC3)cc2)n1 | -3.3 | 6.9
O=C(CCCc1cccs1)N1CCN(S(=O)(=O)c2ccccc2Br)CC1 | -7.7 | -6.6
CN(Cc1cccs1)S(=O)(=O)c1cccs1 | 6.8 | 20.1
CCOC(=O)c1c(C)[nH]c(C(=O)C(C)OC(=O)c2cccc(OCc3c(C)noc3C)c2)c1C (centres undefined) | 3.3 | 18.7
CN(C)c1nc2ccc(OCCN3CCCCC3)cc2s1 | 7.1 | 10.5
c1ccc(-c2nc3cc(Cc4ccc5oc(-c6ccccn6)nc5c4)ccc3o2)nc1 | 10.0 | -4.1
O=C(Nc1cccc(S(=O)(=O)c2cccc(NC(=O)C3CC3)c2)c1)C1CC1 | 1.7 | 12.1
CCOC(=O)c1cnc(SCc2nc(N)nc(Nc3ccc(C)cc3)n2)nc1N | 5.0 | 12.8
O=S(=O)(Cc1ccc(Cl)cc1)N1CCCC1 | -1.9 | 3.3
O=C(NCc1ccco1)C(c1cccs1)N(C(=O)C1COc2ccccc2O1)c1cccc(O)c1 (centres undefined) | 3.1 | 2.2
C=CC[N+](C)(C)CCCNC(=O)/C=N/O | 0.9 | 6.5
Cc1sc2nc(C3CC3)nc(NCCNS(C)(=O)=O)c2c1C | 3.9 | 10.6
CC(C(=O)Nc1ccc2c(c1)OCO2)N(c1ccc(Cl)cc1)S(C)(=O)=O (centres undefined) | -12.6 | -1.2
Cn1c(=O)c2c3c(sc2n2c(SCC(N)=O)nnc12)CC(C(C)(C)C)CC3 (centres undefined) | 5.0 | -12.2
CCOc1ccc(-c2nc(-c3ccccc3C)no2)cc1 | 1.7 | 6.4
CS(=O)(=O)N(CCc1ccccc1)CC(=O)NCc1ccccn1 | 6.0 | 1.1
O=C(c1ccco1)N1CCN(S(=O)(=O)Cc2ccc(Cl)cc2)CC1 | -3.3 | 0.7
Cc1c(/C(O)=C2/C(=O)C(=O)N(CCCN3CCOCC3)C2c2ccncc2)cnn1-c1ccccc1 (centres undefined) | 0.0 | 0.0
SMILES | TNAP pNPP inh | TNAP Pi inh
COC(=O)c1ccc(Cn2cnc3c(sc4nc(N5CCOCC5)c5c(c43)CCCC5)c2=O)o1 | 5.2 | 8.6
CC(=O)c1cccc(NC(=O)COc2ccc(S(=O)(=O)N3CCCCC3)cc2)c1 | 0.0 | 0.0
O=C(CCCNS(=O)(=O)c1ccc(Br)cc1)N1CC[C@@]2(O)CCCC[C@H]2C1 | 3.4 | 13.4
Cc1nc2cc(F)ccc2n1C1CCN(S(=O)(=O)c2ccccc2)CC1 | 4.3 | 0.7
CCOc1cccc(NC(=O)C2CC(=O)NC(=Nc3ccccc3)S2)c1 (centres undefined) | 5.4 | 9.2
Cc1ccc(-c2csc(N3CCC(NS(=O)(=O)c4ccc5c(c4)OCCO5)CC3)n2)cc1 | 2.8 | 12.2
Cc1cc2nc(NC3=NCN(Cc4ccc5c(c4)OCO5)CN3)nc(C)c2cc1C | 4.1 | 11.8
CCOC(=O)C1=C(C)NC(C)=C(C(=O)OCC)C1C(=O)OCC(=O)N1CCc2ccccc2C1 | 4.5 | -9.9
CCOC(=O)Nc1ccc(S(=O)(=O)Nn2cnnc2)cc1 | 2.2 | 6.4
Cc1ccc(-c2cnc(N)n2C)cc1C | 4.9 | -1.6
CCn1c(=O)c2cc(S(=O)(=O)NC3CCCCC3)ccc2n(CC)c1=O | 0.0 | 0.0
CC#CCN(CC#CC)S(=O)(=O)c1ccc(-n2cnnn2)c(OC)c1 | 3.2 | 20.1
CCOc1ccc2sc(NS(=O)(=O)c3ccc(OC)c(OC)c3)nc2c1 | -0.3 | 7.4
Cc1occc(=O)c1OC(=O)Nc1ccccc1 | 4.1 | 2.6
O=C(NC1CCCC1)C(c1cccs1)N(CC1CCCO1)C(=O)Cc1cccs1 (centres undefined) | -5.8 | 4.7
